ELG1 repair inh – inhibitors of ELG1-dependent DNA repair in HEK293T cells; HEK293T ELG1-luciferase reporter, luminescence, 16 h; DNA damage induced by 5-fluorouridine; Potency, µM (titrated, usually from 46.1 µM), usual class: inhibitors; 2.3% of 330,000 active; also: nearly all actives have a fitted effect of over 55% in size
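Cells (2,000 per well) received 5-fluorouridine plus test compound or DMSO and were incubated 16 hr at 37 °C, 5% CO2. Luciferase activity was read by luminescence 30 min after ONE-Glo addition; signal suppression marked inhibition of damage-induced ELG1 function.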
DT40 TDP1 CPT – growth inhibition of DT40 Tdp1-/-;hTDP1 cells with camptothecin (screen for TDP1 inhibitors); Potency, µM (highest dose often 46.2 µM), usual class: inhibitors; 12% of 420,000 active; chicken DT40 Tdp1-/-;hTDP1 cells + 20 nM CPT, ATP luminescence, 48 h; also: nearly all actives have a fitted effect of over 55% in size
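Chicken DT40 Tdp1-/- cells complemented with human TDP1, 400 cells/well, exposed to compounds plus 20 nM camptothecin for at least 48 h at 37 C; viability read as ATP content by CellTiter-Glo luminescence.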
HT1080NT lethal – kills 2HG-producing HT-1080-NT fibrosarcoma cells | HT-1080-NT fibrosarcoma viability, CellTiter-Glo ATP luminescence, 48 h | AID 686970 | 1.6% of 360,000 active | Potency, µM (series often up to 46.1 µM), actives largely listed as cytotoxic;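 also: NT is the 2HG producing partner of a matched IDH1 knockdown line; nearly all actives have a fitted effect of over 55% in size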
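Read-out is CellTiter-Glo luminescence after 10 minutes at room temperature, following 48 hours' compound treatment of HT-1080-NT cells (750 cells/well, RPMI, 5% FBS, 37 degrees C).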
TDP1 cell noCPT – qHTS for Inhibitors of human tyrosyl-DNA phosphodiesterase 1 (TDP1): qHTS in cells in absence of CPT. DT40 Tdp1-/- hTDP1 cells, no CPT, ATP luminescence, 48 h. Potency, µM (highest dose often 46.2 µM), usual class: inhibitors. 15% of 420,000 active. AID 686978, 2013; also: nearly all actives have a fitted effect of over 55% in size
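Compound effects on proliferation are scored in DT40 Tdp1-/-;hTDP1 cells in the absence of CPT. ATP levels (CellTiter-Glo luminescence) are recorded after a ≥48 hr, 37 °C incubation.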
IL-1B inflam inh – inflammasome signaling inhibition, IL-1 beta readout | THP-1 LPS/ATP IL-1B secretion, AlphaLISA, 16 h; stronger effect = lower value | activity change, % at 57.5 µM | 4.7% of 360,000 active | AID 743279; in the data active = activity change below about -50%; inconclusive = mostly about -30% to -49%
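THP-1 cells pretreated 1 hr with compounds (up to 57.5 uM final), then stimulated with LPS (250 ng/mL final) plus ATP (1.25 mM final); secreted IL-1B measured by AlphaLISA after 16 hr, decreased signal indicating inhibition.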
HT1080 IDH1KD tx – HT-1080 IDH1 knockdown cell toxicity (counter line); 2% of 360,000 active; Potency, µM (doses to about 46.1 µM), usual class: cytotoxic; AID 686971; HT-1080 IDH1 knockdown viability, ATP luminescence, 48 h
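Assay cells: HT-1080 with IDH1 knockdown, 750 per well, RPMI/5% FBS. Exposure: 48 h at 37 °C following 2 h pre-incubation. Read: CellTiter-Glo luminescence; fitted concentration-response, curve class assigned.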
A number is an active result; 0 = inactive; ? = inconclusive; - = no result given; [ ] = another dose, or the depositor's remark. This is a sample that favours compounds with a hit; in the whole collection about 19% have one here. Unless noted, calls follow the shape of the dose curve; as a rule, active = well fitted curve in the direction sought with a large enough effect; inconclusive = small, poorly fitted or top-dose-only effect, or another doubt; inactive = no such curve, though single readings can be large; an effect the other way counts as inactive or inconclusive.

SMILES	ELG1 repair inh	DT40 TDP1 CPT	HT1080NT lethal	TDP1 cell noCPT	IL-1B inflam inh	HT1080 IDH1KD tx
CC1CCCC(C)N1CCCNC(=O)C1CCCN(c2ncnc3c2nc2n3CCCCC2)C1 (stereo not drawn)	0	0	0	0	0	0
COc1ccc(OCC(=O)N2CCN(c3cccc(Cl)c3)CC2)cc1	?	?	0	?	0	0
Cc1ccc(NC(=O)c2ccc3nc(Cc4ccccc4)oc3c2)cc1F	-	?	-	0	-	-
O=C(NC1CCN(Cc2ccccc2)CC1)c1[nH]c(C(F)(F)F)nc1-c1ccccc1	-	0	0	0	0	0
COc1cc2[nH]c(C)c(-c3ccccc3)c(=O)c2cc1Cl	-	0	0	0	0	0
Cc1cccc(C)c1-n1nnnc1C1c2ccccc2C(=O)N1CCc1ccccc1F (stereo not drawn)	-	?	0	16µM	0	0
CCc1ccc(CN(Cc2cn[nH]c2-c2ccc(OC)cc2)C(=O)Nc2ccc(C)c(F)c2)cc1	-	21µM	-	18µM	-	-
O=C(Nc1ccc(O)cc1)/C(=C\C=C\c1ccccc1)NC(=O)c1ccccc1	?	?	0	16µM	0	0
O=C(c1csnn1)N1CCC2(CCCN(c3ccccn3)C2)CC1	-	0	-	0	-	-
O=C(NCCOC(=O)c1c(F)cccc1Cl)c1c(F)cccc1Cl	?	0	0	?	0	0
CCCCN1C(=O)CN(C2CCCCC2)C(=O)C1c1ccc(OC(C)C)c(OC)c1 (stereo not drawn)	-	0	-	?	-	-
Cc1occc1-c1nnc(SCC(=O)Nc2ccc(F)cc2)n1Cc1ccccc1	?	?	21µM	?	-80	?
Cc1cccn2c(=O)c(/C=C(\C#N)c3nc4ccccc4n3C)c(Oc3ccc(Br)cc3)nc12	-	10µM	-	6.5µM	-	-
Cc1cccc2sc(N(CCCN(C)C)C(=O)c3sc4ccccc4c3Cl)nc12	0	16.4µM	0	23.1µM	0	0
O=C(c1cc(-c2cccs2)nc2ccccc12)N1CCN(S(=O)(=O)c2ccccc2)CC1	16µM	?	0	?	0	0
COc1ccc(C[C@H]2CN3C(=NC[C@@H]3Cc3ccc(O)cc3)N2C[C@H](C)NC(=O)CCC2CCCCC2)cc1	0	8.2µM	0	16µM	0	0
Cc1ccc(-n2nnnc2C(Cl)(Cl)c2nnnn2-c2ccc(C)cc2)cc1	0	2.9µM	?	2.6µM	-78	5.6µM
O=C(c1cccc(F)c1)N1CCC(N2CCOCC2)CC1	?	5.8µM	0	0	0	0[9.24 µM]
CCCC(c1nnnn1Cc1ccc(OC)cc1)N1CCN(C(=O)c2ccco2)CC1 (stereo not drawn)	0	0	0	0	0	0
Cc1ccc(OCc2nnc(SCC(=O)c3ccccc3)n2Cc2ccco2)cc1	?	23.1µM	0	18.4µM	0	0
Cc1ccc(-c2csc(NC(=O)C[n+]3cc(-c4ccc(C)cc4)n4c3CCC4)n2)cc1	?	5.8µM	?	9.2µM	-93.5	16.4µM
COC(=O)c1cc2c(cc1NC(=O)c1c(C)nn(-c3ccc(C)cc3)c1-n1cccc1)OCO2	-	0	-	?	-	-
CCOC(=O)Cn1c(-c2ccccc2)nc2ccccc2c1=O	0	0	0	0	0	0
COc1cccc(-c2cccc(-c3nc(C(=O)NCc4ccc5c(c4)OCO5)cc4c3[C@H](CCO)N(S(=O)C(C)(C)C)C4)c2)c1 (stereo partly drawn)	-	?	?	?	0	?
CC(=O)c1c(C)oc2ccc(NS(=O)(=O)c3cccs3)cc12	?	?	0	?	0	0
SMILES	ELG1 repair inh	DT40 TDP1 CPT	HT1080NT lethal	TDP1 cell noCPT	IL-1B inflam inh	HT1080 IDH1KD tx
CCCNC(=O)C1(C)CCCN(C(=O)C2(c3ccc(Cl)cc3)CCCC2)C1 (stereo not drawn)	-	?	0	21µM	0	0
Cc1ccc(NC(=O)C(C)OC(=O)/C=C/c2ccccc2)cc1 (stereo not drawn)	0	?	0	?	0	0
O=Nc1c(-c2c(O)[nH]c3cc(Br)ccc23)[nH]c2ccccc12	?	?	5.2µM	15µM	-106	8.2µM
CN(C)c1ccc(NC(=O)CN2C(=O)c3ccccc3C2=O)cc1	0	0	0	0	0	0
Cc1ccc2nc(NC(=O)CSc3[nH]c(=O)ncc3C)sc2c1	-	0	-	0	-	-
O=C(NCC1CCN(Cc2cccc(Cl)c2)CC1)C1CCCN(c2ncnc3c2nc2n3CCCCC2)C1 (stereo not drawn)	?	26µM	21µM	?	?	?
CC1CN(CCC(=O)Nc2ccccc2F)CC(C)O1 (stereo not drawn)	0	0	0	0	0	0
COc1cc(/C=C/C(=O)NC(C)C2CC3CCC2C3)cc(OC)c1OC (stereo not drawn)	0	?	0	0	0	0
COc1ccccc1CNC(=O)CSCc1cnn(-c2ccccc2)c1-n1cccc1	?	?	0	16µM	0	0
CCCCN(CC)CCCNC(=O)c1ccc(CS(=O)(=O)c2c(Cl)cccc2Cl)o1	0	0	0	0	-78	0
Nc1ccccc1C(=O)NC(=O)Nc1ccc(Oc2ncc(Br)cn2)c(Cl)c1	-	0.0052µM	?	0.018µM	0	?
Cc1c(Cl)cccc1NC(=S)N1CCCN(Cc2ccccc2F)C1	0	0	0	0	0	0
COc1cccc(C(C(=O)NCc2ccccc2)N2CCN(c3cccc(C)c3C)CC2)c1OC (stereo not drawn)	-	18.4µM	?	18.4µM	?	?
Cc1cc(Br)cn2c(Cc3ccsc3)c(-c3ccco3)nc12	-	?	16µM	?	0	23µM
COc1ccc(CNC(=O)c2ccc(CS(=O)(=O)Cc3ccccc3F)o2)cc1	?	?	0	16.4µM	0	0
Cc1nc(-c2cccc(S(=O)(=O)N3CCC(C(=O)NCc4ccccc4Cl)CC3)c2)no1	-	18µM	-	0	-	-
O=C(C[n+]1ccccc1)N/N=C/c1cc(Br)ccc1F	?	0	0	0	0	0
CCCCNC(=S)N1CCn2cccc2C1c1ccc(F)cc1 (stereo not drawn)	?	16µM	?	?	-86	?
CCOc1ccccc1NC(=S)N1CCN(c2nc(-c3cccc(OC)c3)cs2)CC1	?	0	0	?	0	0
Cc1cc(NC(=O)COC(=O)c2cnccn2)ccc1Br	?	0	0	0	0	0
CC(C)(C)c1ccc(OCc2ccc(C(=O)N/N=C3\CC4CC=CC34)cc2)cc1 (stereo not drawn)	?	13µM	?	15µM	0	?
Cc1cc(Br)ccc1NC(=O)CCSc1ccccc1	?	0	0	0	0	0
Cc1cc(O)c(C(C)C)cc1C1(c2cc(C(C)C)c(O)cc2C)OC(=O)c2ccccc21	16µM	15µM	8.2µM	9.2µM	-99	16µM
COc1ccc(-c2noc(-c3ccc4c(c3)OCO4)n2)cc1	?	0	0	0	0	0
COc1ccc(N(C(=O)CCl)C(C(=O)NCCc2ccccc2)c2cccs2)cc1 (stereo not drawn)	?	4.61µM	2.06µM	4.11µM	-108.0	1.64µM
O=c1[nH]c2cnn(-c3ccccc3)c2c(=O)n1O	-	?	0	?	0	0
O=C(CC1S/C(=N/N=C/c2cccs2)NC1=O)Nc1ccc(Cl)cc1 (stereo not drawn)	0	0	0	0	0	0
